The text below walks through data of the supplement of paper PMC6555819.

For this assay, the system named is RARa:RXR (NR concentration 270 nM, RXRa partner concentration 90 nM). The assay can be described thus: PBM binding z-score (relative to random genomic background probes); higher = stronger binding; sequences stand for … in GC…GCGATTGACAGCGTAGAATGAAGG
A digest of the protocol: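 Each nuclear receptor dimer, without ligand, was incubated for 1 h on custom Agilent 4×180K protein-binding microarrays. Binding was detected with antibodies against each partner (one per run), and scanned fluorescence was regression-normalized. The binding z-scores are referenced to random human genomic background probes.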
For CGAACTAGGTCATTGACAGGACAGAGAATAGTAA, the PBM binding z-score came to 2.19. For CGCACGAGGGCATGAGTTGATAGCAAATGCCGAT, the PBM binding z-score stood at 0.296. In turn, ACAGACAGGTGAGTGAAGATAACTCAGCTGGACG had a PBM binding z-score of -0.226. GCGACTGGGGCATCCGCAGGTTACCATAACTTAA gave a PBM binding z-score of 0.49. As to ACTAGCAGGCCAAGTGTGGGTCACTCAAACAAAG, the PBM binding z-score stood at 1.35. Take GATACAGGGTCAAGGCGAGAGTACGCGTATTGAT: the PBM binding z-score worked out at 4.83. ACAGACAGGTGAGTAAAGGTAACTCAGCTGGACG registered a PBM binding z-score of 1.06. On to ACTAGTTGGTCAGCTGAGGTCACCCACAATTCGG, for which the PBM binding z-score amounted to 4.87. The same measure for CCGAGTGGGGCAAGGTTACCATAACGCACAGCCA: 1.16.

CAAACTAGGTCAAGAGGTCAAAATCCGCTTCCCG returned a PBM binding z-score of 7.65. In turn, CCGACTTGGGCATAAGGTTACCATAAGCCAGCCC had a PBM binding z-score of 0.822. In turn, CGTTACGGGTCACTGACAGGTTATAGCATTTGGA gave a PBM binding z-score of 4.61. For CGAGCTAGGTCATCCAGGACAGTGAATACATTGA, the PBM binding z-score came out at 2.15. The same measure for CCTAGTTGGTCAAGTTCACACACGCTATAGGTAC: 2.27; for CGTCCAAGGTCATAGGAGGTCAGTGTAGACAGAT: 6.16; for CCTAGTTGGTCAGCAGGTCACACACCGGATATGA: 3.23. CGTCCAAGGCCAGCAGGTCAGTGAAAGCGACGTG had a PBM binding z-score of 0.692. The same measure for TCTATTATTTGATTAGGGCAACCGAAACAGCGGA: 1.17.
